The campaign covered roughly 98,000 compounds. About 150 (0.15%) were called active.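 How the source made its calls: active means growth inhibition above about 50% at one test dose (limit read from the data); inactive means the rest.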 The entries come from a sample that favours actives as a whole.

A short description of the test: growth inhibitors of wild-type E. coli, primary screen, strain BW25113, expanded library, OD600 (AID 710).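 Further: growth measured after 20 h incubation at 37 °C.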 Particulars: OD600 absorbance, at 100 µM, stronger effect = higher value.
For the molecule `Cc1nnc(SCC(=O)NC2CCCC2)s1`, the growth inhibition is -2% (inactive).
To `CNC(=O)c1c(NC(NC(=O)c2ccco2)C(=O)c2ccc(Cl)cc2)sc2c1CCCC2` (stereo unspecified) belongs -6% (inactive).
Turning to `S=c1[nH]nc2c3c4c(sc3ncn12)CCCC4`, the growth inhibition is 1% (inactive).
Regarding `CC(Sc1nnc(Cc2ccc([N+](=O)[O-])cc2)o1)C(N)=O` (stereo unspecified), the growth inhibition is 2% (inactive).
To `COc1ccc(-n2nc(C(=O)NCC(=O)Nc3cccc(C)n3)c3ccccc3c2=O)cc1` belongs -15% (inactive); to `Cc1nnc(NC(=O)Nc2ccc(Cl)c(Cl)c2)s1`, -9% (inactive); to `COC(=O)c1c(CCl)noc1C(=O)NC(C)C`, 1% (inactive).
Turning to `Cc1cccc(NC(=O)CSc2nc3c(c(=O)[nH]2)CCCC3)c1C`, the growth inhibition was 3% (inactive).
Under `Cc1cc(C)cc(OCC(=O)Nc2nc3ccc([N+](=O)[O-])cc3s2)c1` stands -14% (inactive); under `CC(C)(C)Cc1nnc(NC(=O)c2cc(-c3ccccc3)nc3ccccc23)s1`, -12% (inactive); under `Cc1ccc(S(=O)(=O)N(CC(=O)N/N=C/c2ccc(F)cc2)c2cccc3cccnc23)cc1`, -18% (inactive).
To `FC(F)(F)c1cccc(NC(=S)Nc2cccc(Cl)c2)c1` belongs 50% (active).
Under `CCCCn1c(=S)[nH]c2cc(S(=O)(=O)N3CCCCC3)ccc21` stands 2% (inactive); under `Cc1ccc(-c2nnc(-n3nnc4ccccc43)c3ccccc23)cc1`, -7% (inactive); under `CSCCC(C(=O)NC1=NCCS1)N1C(=O)c2ccccc2C1=O` (stereo unspecified), -1% (inactive).
Regarding `CCOc1ccc(C(=O)NC(C(=O)NCc2ccccn2)C(C)C)cc1` (stereo unspecified), the growth inhibition was -6% (inactive).
For the molecule `COC(=O)C(NC(=O)c1ccc(OC)cc1)(Nc1ncc(S(=O)(=O)c2ccc([N+](=O)[O-])cc2)s1)C(F)(F)F` (stereo unspecified), the growth inhibition is -3% (inactive).
Turning to `O=C(NC1CCN(C(=S)NCc2ccco2)CC1)c1ccc(F)cc1`, the growth inhibition is -4% (inactive).
Under `N#Cc1ccc(-c2ccc(Cl)cc2)nc1Oc1ccc(F)cc1` stands -7% (inactive); under `FC(F)(F)c1ccc2nnc(-c3c(Cl)cccc3Cl)n2c1`, -2% (inactive); under `c1ccc(COc2ccccc2CNCc2cccnc2)cc1`, 3% (inactive).
Under `C=CCn1c(-c2ccc3[nH]c(C)c(C)c3c2)n[nH]c1=S` stands 2% (inactive).
To `Cc1ccc(C(c2nnnn2CS(=O)(=O)c2ccc(C)cc2)N2CCC(C)CC2)cc1` (stereo unspecified) belongs -1% (inactive); to `CCCC(=O)Nc1nc2ccc(NC(=O)c3cccnc3)cc2s1`, 8% (inactive); to `CCOc1cccc(SCc2noc(C(=O)NC(C)C)c2C(=O)O)c1`, -4% (inactive).
As to `Cc1nonc1NC(=O)c1ccccc1Br`, the growth inhibition was -2% (inactive).
Under `N#C/C(=C(/O)COc1cccc2ccccc12)c1nc2ccccc2[nH]1` stands -8% (inactive).
Under `COC(=O)c1ccc(CSc2nc3cc(Cl)ccc3o2)cc1` stands -5% (inactive); under `CCCCNc1ccc(C(=O)Nc2cccc(C)n2)cc1[N+](=O)[O-]`, 4% (inactive); under `Cc1ccc2nc(SCc3nnc(-c4ccccc4[N+](=O)[O-])o3)c(C#N)cc2c1`, -15% (inactive).
Under `C=CCn1c(SCC(=O)/C(C#N)=C(\C)N)nc2sc(C)c(C)c2c1=O` stands -6% (inactive); under `O=C(Nc1nnc(-c2ccc(Cl)cc2)o1)c1ccccc1Br`, 57% (active); under `Cc1ccc(Oc2ccc3c(c2)C(=O)N(c2cccc4cccnc24)C3=O)cc1`, 3% (inactive).
Regarding `OC(COc1ccc2c(c1)CCC2)CN1CCN(c2cccc(Cl)c2)CC1` (stereo unspecified), the growth inhibition was 0% (inactive).
As for `CCCNC(=O)c1ccccc1NC(=O)CSCc1ccc(OC)cc1`, the growth inhibition is 0% (inactive).
Under `CCCCNC(=O)OC(C)CNC(=O)OC` (stereo unspecified) stands 10% (inactive); under `S=C1SCN(CCN2CCOCC2)CN1Cc1ccccc1`, 50% (active).
To `O=c1c2ccccc2c(-c2ccc(Br)cc2)nn1Cc1ccccc1` belongs -14% (inactive); to `CCOc1ccccc1NC(=O)C12CC3CC(C1)CC(c1ccc(C)cc1)(C3)C2`, -16% (inactive).
To `CC(=O)c1c(C)n([O-])c2ccccc2[n+]1=O` belongs 100% (active); to `CCOc1ccc(NC(=O)c2ccccc2NS(C)(=O)=O)cc1`, -4% (inactive).
Turning to `Cc1cccn2c(=O)c(/C=C(\C#N)S(=O)(=O)c3ccc(Cl)cc3)c(N3CCC(C(N)=O)CC3)nc12`, the growth inhibition is 0% (inactive).
With `CCC(=O)Nc1ccc(S(=O)(=O)NCC2CCCO2)cc1` (stereo unspecified), the growth inhibition was 3% (inactive).
Under `CCOC(=O)CSc1ncc(-c2cccc(Cl)c2)cn1` stands 2% (inactive); under `Cc1ccccc1OC/C(O)=C(\C#N)c1nc2ccccc2[nH]1`, -10% (inactive); under `CCOc1ccc(S(=O)(=O)Nc2ccc(S(=O)(=O)Nc3cc(OC)ccc3OC)cc2)cc1`, -6% (inactive).
For `COc1ccc(C(C#N)Nc2ccc(C)cc2)cc1` (stereo unspecified), the growth inhibition is 3% (inactive).
Under `Cc1ccc(CNC(=O)COc2ccc(S(=O)(=O)NC(C)C)cc2)cc1` stands 0% (inactive); under `O=C(NCC1CCCO1)/C(=C\c1ccco1)NC(=O)c1ccccc1` (stereo unspecified), -5% (inactive).
Under `Cc1cc2c(cc1C)N(C(=O)CN1C(=O)c3ccccc3C1=O)C(C)(C)c1ssc(=S)c1-2` stands -26% (inactive); under `Cn1ncc(Br)c1C(=O)NCc1cccs1`, 5% (inactive).
As to `CSC1=N/C(=C\c2ccc3c(c2)OCO3)C(=O)S1`, the growth inhibition was -11% (inactive).
`CCC(=O)N(Cc1ccccc1)c1ccccn1`: the growth inhibition is -3% (inactive).
To `Cc1cccc(NC(=O)C(C)N2C(=O)C3C4CC(C(Br)C4Br)C3C2=O)c1` (stereo unspecified) belongs 7% (inactive); to `O=C(NC(Nc1nc2ccc([N+](=O)[O-])cc2s1)(C(F)(F)F)C(F)(F)F)c1ccccc1`, 50% (active); to `Cc1ccc(Sc2cc(N3CCOCC3)nc(-c3ccccc3)n2)cc1`, -9% (inactive).
As for `COC(=O)[C@@H](NC(=O)Nc1cc(Cl)ccc1C)C(C)C`, the growth inhibition was 2% (inactive).
Regarding `CCOc1ccc(S(=O)(=O)Nc2nc3cc(OC)ccc3s2)cc1`, the growth inhibition is -6% (inactive).
Under `Brc1ccc(OCCn2ccnc2)cc1` stands 55% (active); under `Cc1ccc(S(=O)(=O)N2CCC(C(=O)NCC3CCCO3)CC2)cc1` (stereo unspecified), -7% (inactive).
To `N#C/C(=C1/CCCN1)c1ccccn1` belongs 3% (inactive).
Turning to `COC(=O)c1ccccc1Oc1c(F)c(F)nc(N2CCOCC2)c1F`, the growth inhibition is 7% (inactive).
Under `O=C(c1ccc2c(c1)OCO2)N1CCN(C(=O)c2ccco2)CC1` stands 2% (inactive); under `COc1ccc([N+](=O)[O-])cc1C1NN=C(c2cccc3ccccc23)S1` (stereo unspecified), 3% (inactive); under `COc1ccc(/C(N)=N/OC(=O)Oc2ccccc2)cc1`, -14% (inactive).
To `COc1ccc(C(=O)Nc2ccc(F)cc2F)cc1` belongs 10% (inactive); to `O=C(NCc1cccnc1)c1cccnc1Sc1ccc(Cl)cc1`, 10% (inactive).
For `C=CCN(C(=O)Cn1ncc2c1-c1cc(C)ccc1OC2)c1ccccc1`, the growth inhibition was 5% (inactive).
Under `CC(=O)Nc1ccc(N2C(=O)CCC2=O)cc1C` stands 0% (inactive); under `OCCNc1nc2ccccc2[nH]1`, 2% (inactive); under `COc1ccc(S(=O)(=O)Nc2ccc(F)cc2)c(C)c1C`, 11% (inactive).
Under `N=c1ccn(CC(=O)NC(N)=O)c2ccccc12` stands -4% (inactive); under `CCn1c(Cc2cccs2)nnc1SCC(=O)c1ccc(C)cc1`, -2% (inactive).
To `O=C(c1ccccc1)C(Cn1cncn1)C(Sc1ccccc1)c1ccccc1` (stereo unspecified) belongs -9% (inactive); to `Clc1ccc(-c2nnc(-c3ccccc3)nc2N2CCSCC2)cc1`, -24% (inactive).
For the molecule `COc1ccc(-c2c(C(C)=O)c(C)nc3sc4c(=O)n(-c5ccc(C)cc5)nnc4c23)cc1`, the growth inhibition was -14% (inactive).
With `CCCCNC(=O)C1CCCN(S(=O)(=O)c2ccc(S(=O)(=O)NCC(C)C)cc2)C1` (stereo unspecified), the growth inhibition was -1% (inactive).
Under `COc1ccccc1NC(=O)COc1ccc(C(=O)OCC(=O)N(C(C)C)C(C)C)cc1OC` stands -6% (inactive).
Under `COc1ccc(-c2nn(C)c(=O)c3ccccc23)cc1NC(=O)COc1ccccc1` stands 2% (inactive); under `O=C(CC12CC3CC(CC(C3)C1)C2)Nc1ccc2c(c1)COC2=O`, -1% (inactive).
To `O=C(Nc1ccc2nc3n(c(=O)c2c1)CCCCC3)c1ccccc1Cl` belongs -6% (inactive); to `Cc1ccc(NC(=S)NC(=O)c2ccc(-c3ccccc3)cc2)c(C)c1`, -9% (inactive).
As for `CCC(=O)NC(NCC1CCCO1)C(Cl)(Cl)Cl` (stereo unspecified), the growth inhibition is 3% (inactive).
To `O=C(NC1(C(F)(F)F)NC(=O)N(Cc2cccnc2)C1=O)c1ccccc1Cl` (stereo unspecified) belongs -1% (inactive); to `CC(=O)c1ccc2c(c1)c1ccccc1n2CC(C)C`, -1% (inactive).
To `Cc1cc(C)c(S(=O)(=O)N2C=CC(C(F)(F)F)=NCC2)c(C)c1` belongs 7% (inactive); to `O=C(CSc1nnc(-c2cccs2)n1Cc1ccccc1)N1CCc2ccccc2C1`, -18% (inactive).
Under `NC(=O)COc1ccc(/C=N/NC(=O)C2CCCN2S(=O)(=O)c2ccc(Cl)cc2)cc1` (stereo unspecified) stands 6% (inactive); under `CCCOc1ccc(C2NC(=O)NC(c3ccccc3)=C2C(C)=O)cc1OCC` (stereo unspecified), -2% (inactive).
As to `Cc1cc(OC(=O)c2c(Cl)cccc2Cl)nc(C)n1`, the growth inhibition is 5% (inactive).
Consider `COc1ccc(N2CCN(C(=O)CCc3nc(-c4ccc(C)cc4)no3)CC2)cc1`, for which the growth inhibition is -5% (inactive).
To `Cc1ccn(C(CC(=O)c2ccc(Br)cc2)C(=O)O)n1` (stereo unspecified) belongs 8% (inactive).
Under `CSc1ccc(CCNC(=O)C2CCN(c3nnc(-n4cccc4)s3)CC2)cc1` stands -3% (inactive).
As to `CC12c3ccccc3C(c3ccccc31)C1C(=O)N(Cc3cccnc3)C(=O)C12` (stereo unspecified), the growth inhibition is -1% (inactive).
To `O=C(N/N=C/C=C/c1ccccc1)C1CC1(c1ccccc1)c1ccccc1` (stereo unspecified) belongs -15% (inactive); to `COC(=O)CNS(=O)(=O)c1ccc(Cc2ccc(S(=O)(=O)NCC(=O)OC)cc2)cc1`, 50% (active); to `O=C(CN1CCSCC1)N/N=C/c1ccc(F)cc1`, 2% (inactive).
Under `CCN(CC)S(=O)(=O)c1ccc(N(C)Cc2ccc(C(F)(F)F)cc2)nc1` stands -2% (inactive).
To `CN1C2CCC1/C(=C\c1ccccc1Cl)C(=O)/C2=C\c1ccccc1Cl` belongs -3% (inactive); to `CCOc1ccc(N=C2NC(=O)S/C2=C\c2ccc(O)cc2)cc1`, -8% (inactive); to `CCOc1ccc(C(O)Cn2c(=N)n(CCN3CCCCC3)c3ccccc32)cc1` (stereo unspecified), -1% (inactive).

The values are drawn from PubChem BioAssay AID710 (SRMLSC, 2007).
